# Reference: ChEMBL document CHEMBL1961873, “Compounds: GSK PKIS; Assays: Nanosyn kinase panel” (2012)
# Several values for one entry are separate records, joined by “and”; a condition that tells them apart may be missing. Identical values can stand only once.
# Key:
# [1] = target: Serine/threonine-protein kinase PAK 6 (Homo sapiens) (UniProt Q9NQU5); settings: at 1 µM;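 further: values are mean percent inhibition of PAK6 kinase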
# [2] = test system: Tyrosine-protein kinase ABL1 (Homo sapiens), P00519 [E255K]; settings: at 0.1 µM
# [3] = test system: Tyrosine-protein kinase ABL1 (Homo sapiens), P00519 [E255K]; settings: at 1 µM
# [4] = test system: Tyrosine-protein kinase ABL1 (Homo sapiens), P00519 [H396P]; settings: at 0.1 µM
# [5] = test system: Tyrosine-protein kinase ABL1 (Homo sapiens), P00519 [H396P]; settings: at 1 µM
# [6] = test system: Tyrosine-protein kinase ABL1 (Homo sapiens), P00519 [M351T]; settings: at 0.1 µM
# [7] = test system: Tyrosine-protein kinase ABL1 (Homo sapiens), P00519 [M351T]; settings: at 1 µM
# [8] = test system: Tyrosine-protein kinase ABL1 (Homo sapiens), P00519 [Q252H]; settings: at 0.1 µM
# [9] = test system: Tyrosine-protein kinase ABL1 (Homo sapiens), P00519 [Q252H]; settings: at 1 µM
# [10] = test system: Tyrosine-protein kinase ABL1 (Homo sapiens), P00519 [T315I]; settings: at 0.1 µM
# [11] = test system: Tyrosine-protein kinase ABL1 (Homo sapiens), P00519 [T315I]; settings: at 1 µM
# [12] = test system: Tyrosine-protein kinase ABL1 (Homo sapiens), P00519 [Y253F]; settings: at 0.1 µM
# [13] = test system: Tyrosine-protein kinase ABL1 (Homo sapiens), P00519 [Y253F]; settings: at 1 µM
# [14] = target: Tyrosine-protein kinase ABL1 (Homo sapiens) (UniProt P00519); settings: at 0.1 µM
# [15] = target: Tyrosine-protein kinase ABL1 (Homo sapiens) (UniProt P00519); settings: at 1 µM
# [16] = target: ALK tyrosine kinase receptor (Homo sapiens) (UniProt Q9UM73); settings: at 0.1 µM
# [17] = target: ALK tyrosine kinase receptor (Homo sapiens) (UniProt Q9UM73); settings: at 1 µM
# [18] = target: Tyrosine-protein kinase ABL2 (Homo sapiens) (UniProt P42684); settings: at 0.1 µM
# [19] = target: Tyrosine-protein kinase ABL2 (Homo sapiens) (UniProt P42684); settings: at 1 µM
# [20] = target: Tyrosine-protein kinase receptor UFO (Homo sapiens) (UniProt P30530); settings: at 0.1 µM;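 further: values are mean percent inhibition of AXL from the GSK PKIS screen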
# Tyrosine-protein kinase receptor UFO (Homo sapiens), sequence (P30530 whole entry): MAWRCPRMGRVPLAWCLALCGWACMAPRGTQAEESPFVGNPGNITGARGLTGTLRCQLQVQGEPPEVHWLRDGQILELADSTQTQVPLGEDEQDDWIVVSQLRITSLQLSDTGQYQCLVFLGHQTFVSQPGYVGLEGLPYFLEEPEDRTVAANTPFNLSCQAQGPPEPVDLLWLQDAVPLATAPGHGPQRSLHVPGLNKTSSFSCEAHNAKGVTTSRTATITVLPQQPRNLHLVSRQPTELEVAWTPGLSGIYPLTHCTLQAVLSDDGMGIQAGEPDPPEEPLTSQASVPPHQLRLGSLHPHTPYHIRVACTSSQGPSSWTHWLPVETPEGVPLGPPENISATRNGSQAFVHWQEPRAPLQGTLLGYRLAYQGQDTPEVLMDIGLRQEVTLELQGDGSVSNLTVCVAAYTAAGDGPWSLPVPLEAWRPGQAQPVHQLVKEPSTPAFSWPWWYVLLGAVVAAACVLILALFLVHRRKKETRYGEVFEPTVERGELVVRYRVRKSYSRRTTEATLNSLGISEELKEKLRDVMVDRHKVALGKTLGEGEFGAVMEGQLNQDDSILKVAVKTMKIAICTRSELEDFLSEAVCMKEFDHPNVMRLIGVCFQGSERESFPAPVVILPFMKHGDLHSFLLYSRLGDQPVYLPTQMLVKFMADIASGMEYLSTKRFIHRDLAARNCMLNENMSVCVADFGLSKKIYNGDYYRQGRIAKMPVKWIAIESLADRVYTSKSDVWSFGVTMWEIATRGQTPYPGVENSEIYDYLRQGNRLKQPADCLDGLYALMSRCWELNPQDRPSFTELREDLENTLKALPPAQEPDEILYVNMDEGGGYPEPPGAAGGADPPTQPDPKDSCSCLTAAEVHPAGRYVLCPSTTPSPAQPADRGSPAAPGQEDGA
# ALK tyrosine kinase receptor (Homo sapiens), sequence (Q9UM73 19-1620 limits assumed): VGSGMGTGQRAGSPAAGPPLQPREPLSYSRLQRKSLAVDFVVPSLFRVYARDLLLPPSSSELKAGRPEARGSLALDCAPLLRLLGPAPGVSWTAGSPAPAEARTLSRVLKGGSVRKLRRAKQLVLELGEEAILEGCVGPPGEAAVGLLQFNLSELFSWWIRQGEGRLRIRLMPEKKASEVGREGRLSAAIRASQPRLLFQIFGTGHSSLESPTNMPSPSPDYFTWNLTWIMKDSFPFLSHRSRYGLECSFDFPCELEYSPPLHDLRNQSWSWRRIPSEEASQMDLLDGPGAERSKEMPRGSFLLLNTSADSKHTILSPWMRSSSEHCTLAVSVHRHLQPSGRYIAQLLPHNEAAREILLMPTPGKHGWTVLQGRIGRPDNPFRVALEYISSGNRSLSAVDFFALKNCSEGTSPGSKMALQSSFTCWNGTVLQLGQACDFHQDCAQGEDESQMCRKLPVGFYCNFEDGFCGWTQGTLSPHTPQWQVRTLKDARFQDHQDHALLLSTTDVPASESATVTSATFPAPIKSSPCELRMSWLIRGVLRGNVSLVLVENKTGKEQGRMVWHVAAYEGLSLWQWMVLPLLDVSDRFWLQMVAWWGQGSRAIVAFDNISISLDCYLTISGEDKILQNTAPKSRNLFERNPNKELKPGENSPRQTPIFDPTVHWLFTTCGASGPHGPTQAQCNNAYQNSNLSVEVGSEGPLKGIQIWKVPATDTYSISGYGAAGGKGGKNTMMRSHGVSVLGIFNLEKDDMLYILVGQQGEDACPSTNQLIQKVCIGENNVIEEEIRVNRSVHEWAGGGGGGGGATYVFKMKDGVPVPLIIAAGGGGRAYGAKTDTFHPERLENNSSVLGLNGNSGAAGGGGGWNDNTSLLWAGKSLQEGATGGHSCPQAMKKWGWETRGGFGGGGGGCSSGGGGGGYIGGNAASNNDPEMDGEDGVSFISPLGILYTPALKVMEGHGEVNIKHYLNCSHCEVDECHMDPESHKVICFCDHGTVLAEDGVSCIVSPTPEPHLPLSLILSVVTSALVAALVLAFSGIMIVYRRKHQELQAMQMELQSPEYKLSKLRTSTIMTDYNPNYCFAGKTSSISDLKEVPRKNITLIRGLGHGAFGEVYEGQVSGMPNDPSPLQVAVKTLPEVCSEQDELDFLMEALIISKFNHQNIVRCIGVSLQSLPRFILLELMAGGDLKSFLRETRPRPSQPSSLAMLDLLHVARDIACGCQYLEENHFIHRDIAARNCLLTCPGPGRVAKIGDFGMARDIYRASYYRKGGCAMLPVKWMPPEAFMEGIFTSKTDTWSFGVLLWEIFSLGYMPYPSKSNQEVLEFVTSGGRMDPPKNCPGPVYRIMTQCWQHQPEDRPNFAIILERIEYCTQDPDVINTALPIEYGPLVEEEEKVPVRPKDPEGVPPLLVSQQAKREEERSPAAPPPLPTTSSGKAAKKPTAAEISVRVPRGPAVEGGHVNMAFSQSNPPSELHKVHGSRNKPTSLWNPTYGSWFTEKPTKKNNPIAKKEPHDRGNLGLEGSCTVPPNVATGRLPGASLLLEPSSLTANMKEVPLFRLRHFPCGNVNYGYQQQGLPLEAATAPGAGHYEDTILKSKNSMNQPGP
# Tyrosine-protein kinase ABL2 (Homo sapiens), sequence (P42684 whole entry): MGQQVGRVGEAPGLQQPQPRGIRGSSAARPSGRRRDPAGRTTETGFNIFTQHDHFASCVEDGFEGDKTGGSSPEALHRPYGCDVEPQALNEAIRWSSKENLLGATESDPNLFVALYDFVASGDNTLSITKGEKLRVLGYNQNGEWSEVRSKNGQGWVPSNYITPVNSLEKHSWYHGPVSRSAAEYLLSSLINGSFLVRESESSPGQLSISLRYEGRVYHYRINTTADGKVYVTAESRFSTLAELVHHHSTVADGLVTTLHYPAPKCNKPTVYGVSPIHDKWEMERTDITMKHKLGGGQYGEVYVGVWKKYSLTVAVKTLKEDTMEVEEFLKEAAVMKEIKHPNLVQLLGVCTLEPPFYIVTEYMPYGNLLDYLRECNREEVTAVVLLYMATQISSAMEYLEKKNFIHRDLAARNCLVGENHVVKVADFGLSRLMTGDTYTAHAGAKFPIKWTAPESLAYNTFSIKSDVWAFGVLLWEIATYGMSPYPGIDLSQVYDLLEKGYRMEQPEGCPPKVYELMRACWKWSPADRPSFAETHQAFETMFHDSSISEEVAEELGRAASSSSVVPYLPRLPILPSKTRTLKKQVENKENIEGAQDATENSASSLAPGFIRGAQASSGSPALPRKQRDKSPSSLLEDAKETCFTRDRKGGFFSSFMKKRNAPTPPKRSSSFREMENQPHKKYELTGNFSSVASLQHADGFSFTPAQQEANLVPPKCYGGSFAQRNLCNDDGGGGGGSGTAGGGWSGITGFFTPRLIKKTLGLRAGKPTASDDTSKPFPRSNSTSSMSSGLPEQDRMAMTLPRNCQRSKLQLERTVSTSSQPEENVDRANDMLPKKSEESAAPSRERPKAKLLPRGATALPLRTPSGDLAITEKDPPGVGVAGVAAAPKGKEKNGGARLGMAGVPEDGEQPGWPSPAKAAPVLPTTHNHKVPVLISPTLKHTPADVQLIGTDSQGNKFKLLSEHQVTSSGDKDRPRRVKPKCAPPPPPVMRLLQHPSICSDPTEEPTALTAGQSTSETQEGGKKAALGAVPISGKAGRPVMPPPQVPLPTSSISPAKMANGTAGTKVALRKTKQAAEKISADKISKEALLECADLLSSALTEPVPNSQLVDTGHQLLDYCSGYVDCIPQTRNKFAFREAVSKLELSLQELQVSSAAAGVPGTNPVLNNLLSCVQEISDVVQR
# Serine/threonine-protein kinase PAK 6 (Homo sapiens), sequence (Q9NQU5 whole entry, looked up): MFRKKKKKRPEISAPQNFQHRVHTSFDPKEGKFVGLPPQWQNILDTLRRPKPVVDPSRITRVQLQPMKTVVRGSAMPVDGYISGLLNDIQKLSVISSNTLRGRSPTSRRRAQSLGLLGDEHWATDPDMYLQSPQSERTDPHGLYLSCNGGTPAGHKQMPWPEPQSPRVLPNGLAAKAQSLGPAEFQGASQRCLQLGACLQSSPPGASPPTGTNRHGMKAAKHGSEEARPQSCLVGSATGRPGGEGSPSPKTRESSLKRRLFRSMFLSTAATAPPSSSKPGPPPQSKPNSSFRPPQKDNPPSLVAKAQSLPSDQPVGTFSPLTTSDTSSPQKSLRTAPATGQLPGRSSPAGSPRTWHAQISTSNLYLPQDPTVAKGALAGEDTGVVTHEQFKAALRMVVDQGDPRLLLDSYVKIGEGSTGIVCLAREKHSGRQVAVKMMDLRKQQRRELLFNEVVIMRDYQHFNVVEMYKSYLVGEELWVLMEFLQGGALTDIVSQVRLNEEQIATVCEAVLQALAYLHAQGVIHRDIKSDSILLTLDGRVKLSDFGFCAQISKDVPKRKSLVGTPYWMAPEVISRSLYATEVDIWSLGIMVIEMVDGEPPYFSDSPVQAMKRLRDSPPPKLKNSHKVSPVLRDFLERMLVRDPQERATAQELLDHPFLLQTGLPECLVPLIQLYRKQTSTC
SMILES,inhibition [1] [%],inhibition [2],inhibition [3],inhibition [4],inhibition [5],inhibition [6],inhibition [7],inhibition [8],inhibition [9],inhibition [10],inhibition [11],inhibition [12],inhibition [13],inhibition [14],inhibition [15],inhibition [16],inhibition [17],inhibition [18],inhibition [19],inhibition [20]
COc1cc2c(cc1Nc1nc(Nc3cccc(F)c3C(N)=O)c3cc[nH]c3n1)N(C(=O)CN1CCN(C(C)C)CC1)CC2,-0.05,-0.8%,-0.74%,-1.59%,0.65%,-1.33%,2.97%,-0.13%,3.8%,-0.82%,2.05%,-2.26%,1.07%,-1.27%,-0.09%,62.8%,82.3%,-1.03%,-1.11%,-1.56%
COc1ccccc1-c1cc(/C=C2\C(=O)Nc3ncc(Br)cc32)cc(Br)c1O,-6.64,5.22%,22.3%,6.17%,21.9%,5.09%,19.8%,6.3%,20.5%,1.82%,5.39%,5.65%,20%,4.63%,27.9%,2.62%,6.47%,3.44%,15.1%,-9.46%
O=C(O[C@H]1CN[C@H](C#Cc2cc3ncnc(Nc4ccc5c(ccn5Cc5cc(F)ccc5F)c4)c3s2)C1)N1CCOCC1,-0.57,1.52%,3.53%,4.04%,8.92%,1.92%,3.98%,3.74%,3.88%,3.97%,3.69%,2.24%,4.4%,3.14%,3.38%,4.15%,4.73%,1.18%,1.47%,-7.4%
COc1cc(Nc2ncc(-c3ccccc3)o2)cc(OC)c1,-4.99,5.8%,23.1%,9.34%,39.7%,8.13%,41.1%,9.25%,33.6%,4.18%,13.2%,13.2%,50.9%,8.41%,35.4%,2.73%,4.06%,5.68%,29.4%,-6.45%
Cc1cc(O)cc(C)c1/C=C/c1cncc(C(N)=O)c1,10.6,15.7%,61%,20.4%,70.1%,18.5%,69%,18.7%,67.5%,2.31%,7.26%,27.8%,73.6%,15.1%,66%,3.62%,4.41%,12.2%,59.3%,-2.07%
NS(=O)(=O)c1ccc(N/N=C2\C(=O)Nc3cccc(CCc4ccncc4)c32)cc1,-3.63,-0.21%,3.53%,2.64%,7.39%,3.41%,8.25%,1.54%,7.74%,1.83%,6.34%,3.29%,8.15%,3.11%,4.4%,1.31%,4.47%,2.11%,3.55%,-0.12%
CCCNc1cccc(-n2ncc3c(N/N=C/c4ccncc4)ncnc32)c1,2.09,27.1%,77.2%,37.5%,86%,36.8%,85.8%,35.7%,83.8%,37.5%,85.8%,42.4%,86.2%,24.3%,75.3%,0.42%,3.35%,11.6%,61.9%,2.01%
Cc1ccc(-c2cc3c(NC(=O)C4CC4)ncnc3o2)cc1,1.82,5.52%,18.3%,5.91%,24.2%,3.97%,22.8%,6.11%,23.7%,4.71%,14%,7.48%,29.1%,5.87%,30.4%,4.09%,10.7%,3.64%,2.5%,-6.86%
CN1CCC(C(=O)Nc2n[nH]c3nc(-c4ccc(O)cc4)c(Br)cc23)CC1,-4.52,2.77% and -0.12%,13.4% and 6.5%,4.9% and 3.81%,15.7% and 13.9%,1.55% and 2.92%,13.9% and 9.89%,3.16% and 3.78%,17.1% and 15.7%,2.49% and 2.76%,22.5% and 15.6%,3.92% and 2.19%,15.1% and 9.74%,0.28% and 3.94%,10.7% and 12.2%,2.7% and 5.6%,31.6% and 35.4%,-0.95% and 2.31%,4.33% and 4.83%,-5.65% and -3.46%
COc1ccc2ncn(-c3cc(O[C@H](C)c4ccccc4C(F)(F)F)c(C(N)=O)s3)c2c1,-8.65,-0.4%,-1.92%,-0.02%,2.03%,0.8%,1.91%,-0.3%,2.05%,0.03%,0.84%,-1.93%,-0.53%,0.27%,9.42%,-0.81%,2.16%,4.37%,2.94%,0.07%
CS(=O)(=O)Nc1ccc(-c2ccc3c(NC(=O)C4CC4)n[nH]c3c2)cc1,5.45,2.53%,5.92%,4.24%,17.5%,4.89%,20.3%,4.73%,9.35%,4.61%,16.9%,5.2%,9.04%,3.79%,9.67%,3.16%,11%,2.46%,4.71%,-3.54%
COc1c(C(N)=O)cc(-c2ccc(Cl)cc2)cc1-c1ccc(S(N)(=O)=O)cc1,-4.53,2.38%,3.7%,3.77%,5.78%,1.02%,1.14%,3.13%,5.89%,3.24%,2.49%,2.41%,4.61%,3.19%,3.54%,5.82%,7.26%,2.13%,3.9%,-6.59%
CNC(=O)c1cncc(/C=C/c2ccccc2C)c1,12,4.47%,16.5%,6.03%,28.8%,6.13%,22.7%,5.28%,19.3%,1.47%,4.28%,6.17%,31.7%,5.99%,25.9%,4.09%,4.22%,6.78%,16.1%,-3.18%
NS(=O)(=O)c1ccc(N/N=C2\C(=O)Nc3ccc(C(=O)NCc4ccncc4)cc32)cc1,12.5,0.9%,10%,2.55%,15%,1.51%,13.2%,1.73%,11.6%,2.6%,12.8%,4.33%,19.1%,2.78%,15.2%,1.39%,4.24%,2.79%,9.41%,-1.05%
c1cnn2ncc(-c3ccnc(NCCCN4CCOCC4)n3)c2c1,-5.92,1.77%,1.98%,3.45%,3.75%,1.48%,0.71%,3.41%,2.1%,2.37%,3.23%,4.67%,1.93%,2.22%,6.5%,2.15%,3.78%,2.25%,1.19%,-7.99%
COC(=O)Nc1nc2cc(Oc3ccc(NC(=O)Nc4ccccc4)cc3)ccc2[nH]1,-2.94,4.95%,11.4%,14.1%,41%,28.9%,47.8%,22.5%,51.8%,15.9%,31.3%,6.49%,18.9%,5.66%,11.3%,1.19%,2.23%,9.07%,16.8%,-7.01%
CN(C)CCNC(=O)Nc1ccc(N(C)c2ccnc(Nc3ccc(CS(C)(=O)=O)cc3)n2)cc1,-1.22,2.92%,10.2%,5.45%,12.3%,4.48%,15.1%,5.59%,17.4%,4.39%,14.5%,7.05%,14.7%,5.68%,19.6%,3.32%,11.7%,5.95%,16.8%,-5.4%
O=C(O[C@H]1CN[C@H](C#Cc2cc3ncnc(Nc4ccc(OCc5cccc(F)c5)c(Cl)c4)c3s2)C1)N1CCOCC1,-5.21,0.66%,4.53%,3.67%,5.92%,2.25%,4.53%,3.47%,2.92%,4.04%,6.54%,2.93%,5.78%,1.93%,3.32%,7.04%,6.43%,0.82%,0.68%,-7.05%
Cc1nnc(-c2cccc(-c3ccc(C(=O)NCC4CC4)cc3)c2)o1,-1.37,4.38%,4.87%,4.09%,6.67%,2.13%,5.6%,4.31%,5.92%,4.43%,5.17%,2.61%,4.27%,5.41%,9.95%,3.15%,5.21%,3.81%,9.01%,-9.15%
NS(=O)(=O)c1cccc(N/C=C2\C(=O)Nc3ccccc32)c1,1.64,5.29%,7.64%,6.01%,8.67%,3.89%,8.75%,5.8%,8.71%,3.14%,8.55%,5.67%,11%,3.17%,10.9%,2.94%,12.7%,4.2%,13.3%,-7.48%
O=C(O[C@H]1CN[C@H](C#Cc2cc3ncnc(Nc4ccc5c(cnn5Cc5ccccc5)c4)c3s2)C1)N1CCOCC1,0.8,0.73%,0.29%,-0.26%,1.3%,2.14%,-0.2%,0.53%,0.83%,-1.97%,0.36%,-0.26%,0.7%,-0.22%,2.55%,-0.47%,0.05%,-0.58%,2.25%,0.41%
Cc1cc(O)cc(C)c1/C=C/c1cncc(C(=O)OC(C)(C)C)c1,-0.98,4.42%,21.6%,7.59%,35%,9.08%,46%,11.7%,52.5%,1.3%,4.07%,9.34%,38.4%,5.51%,31.9%,3.06%,5.54%,8.31%,36.2%,-3.22%
CCOc1ccc2c(-c3ccnc(Nc4cc(OC)cc(C(F)(F)F)c4)n3)cnn2n1,3.48,0.14%,4.02%,0.25%,6.23%,2.11%,7.2%,1.15%,6.33%,0.17%,3.15%,2.66%,7.81%,5.8%,11.5%,-0.08%,1.27%,6.07%,9.53%,0.45%
c1ccc(-c2n[nH]cc2-c2ccnc(-c3ccc(OCCn4ccnc4)cc3)c2)nc1,-6.97,23.1%,71.2%,46.9%,88.1%,43.8%,87.2%,25.9%,73.4%,3%,7.34%,31.8%,78.8%,30.5%,68.8%,-0.73%,3.68%,5.73%,56.4%,-0.5%
COc1ccc(-c2nn3ncccc3c2-c2ccnc(Nc3ccc(F)c(F)c3)n2)cc1,-1.89,3.61%,10.3%,4.57%,22.8%,17%,58.1%,12.2%,47.4%,5.18%,16.6%,5.29%,17.1%,3.82%,14.7%,2.49%,8.04%,2.7%,11.9%,-1.84%
N#Cc1ccc2c(-c3ccnc(NC4CC4)n3)c(-c3ccc(F)cc3)nn2c1,-2.35,-0.39%,0.55%,-0.57%,3.93%,-0.71%,3.61%,0.81%,4.72%,-0.18%,1.49%,-0.67%,3.58%,-0.74%,6.61%,0.92%,0.32%,0.94%,5.29%,-4.43%
CCS(=O)(=O)c1ccc(OC)c(Nc2ncc(-c3cccc(F)c3)o2)c1,-6.17,30.8%,80.4%,40.8%,85.8%,38.6%,85%,41.9%,86.4%,4.78%,25.1%,52.5%,90.2%,39.8%,77.5%,4.12%,7.35%,32.8%,74.6%,-6.71%
